Screens deposited in PubChem by National Center for Advancing Translational Sciences (NCATS).
In the library only some 1.3% were active in any assay of this set; here they are far more common.
gsp ag: agonists of gsp mutant (McCune-Albright syndrome); Potency, µM (series often up to 76.9 µM), for the others: at the top dose activation (cAMP increase), usual class: activators; gsp mutant cells, cAMP HTRF, 30 min; 0.13% of 340,000 active; active = well fitted activation curve with a large enough effect; inconclusive = small, poorly fitted or top-dose-only effect, or another doubt; inactive = no such curve, though single readings can be large or run the other way; cell line not stated here;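 note: phosphodiesterase inhibitor Ro 20-1724 added with compounds to block cAMP breakdown; potency is the fitted concentration of half-maximal effect; nearly all actives have a fitted effect of over 60% in size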
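Cells in DMEM/10% FBS with G418 were pretreated with compounds in DMSO plus […] (300 uM stock) for 30 min at 37C. cAMP was measured by HTRF (cAMP-d2 plus anti-cAMP antibody-K) after 30 min at room temperature.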
gsp antagonist: gsp mutant antagonism; gsp-mutant cells, cAMP HTRF, 30 min; Potency, µM (top dose mostly 76.9 µM), for inactives: at the top dose activity change, negative = inhibition, actives largely listed as inhibitors; 0.4% of 340,000 active; AID 624288; calls by dose curve; cell line not stated here;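 note: intracellular cAMP measured with PDE inhibitor Ro 20-1724 present during compound exposure; potency is the fitted concentration of half-maximal effect; % is set by controls: 0 for no effect and ±100 for the full control effect; nearly all actives have a fitted effect of over 65% in size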
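HTRF cAMP measurement after 30 min RT detection following 30 min, 37C compound treatment alongside […] (added as 300 uM solution) in G418-selected cells seeded at 2000/well and grown 16–24 h.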
RXFP1 antag: antagonists of human relaxin receptor RXFP1 | Q9HBX9 | 0.59% of 350,000 active | activity change, negative = inhibition, % at 57.5 µM | HEK293-RXFP1, relaxin-stimulated cAMP HTRF, 30 min; hits give low values;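 active = activity change of -60% or lower, but not beyond a set lower limit; inconclusive = change between -60% and -40%, or beyond the set limit; inactive = change above -40%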; note: % is set by controls: 0 for no effect and ±100 for the full control effect
Target sequence (Q9HBX9 whole entry, looked up): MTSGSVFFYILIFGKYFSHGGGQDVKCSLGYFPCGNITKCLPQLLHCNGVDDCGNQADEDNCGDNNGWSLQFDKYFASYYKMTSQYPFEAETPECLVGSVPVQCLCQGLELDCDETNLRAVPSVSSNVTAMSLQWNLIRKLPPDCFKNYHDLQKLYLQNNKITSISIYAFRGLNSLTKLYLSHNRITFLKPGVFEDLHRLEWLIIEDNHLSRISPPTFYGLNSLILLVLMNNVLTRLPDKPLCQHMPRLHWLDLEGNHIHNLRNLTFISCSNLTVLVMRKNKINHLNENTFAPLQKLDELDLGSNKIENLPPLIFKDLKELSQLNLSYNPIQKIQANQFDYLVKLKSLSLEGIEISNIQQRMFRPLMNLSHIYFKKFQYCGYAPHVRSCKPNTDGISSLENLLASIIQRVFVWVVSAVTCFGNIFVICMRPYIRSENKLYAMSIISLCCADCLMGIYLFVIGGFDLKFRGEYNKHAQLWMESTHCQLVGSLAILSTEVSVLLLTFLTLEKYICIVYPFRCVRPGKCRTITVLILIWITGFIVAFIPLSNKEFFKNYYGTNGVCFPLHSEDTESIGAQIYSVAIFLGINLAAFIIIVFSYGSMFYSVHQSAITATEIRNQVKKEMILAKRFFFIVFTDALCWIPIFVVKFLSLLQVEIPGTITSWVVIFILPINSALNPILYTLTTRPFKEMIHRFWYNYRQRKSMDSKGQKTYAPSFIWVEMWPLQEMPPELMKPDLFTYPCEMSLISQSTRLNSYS
Akt phos inh: inhibitors of Akt phosphorylation. activity change, % for hits at 50 µM. Neuro2A IGF-stimulated pAkt S473 HTRF, 20 min; hits give low values. 0.32% of 360,000 active; in the data active = activity change below about -80%; inconclusive = mostly about -51% to -80%; note: % is set by controls: 0 for no effect and ±100 for the full control effect
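Neuro2A cells in DMEM with 0.5% FBS, overnight at 37 deg C, given compound at single 50 µM final, then IGF (6 nM final) for 20 min at 37 deg C. Lysed; phospho-Akt Ser473 by HTRF after 24 h, 665/615 ratio.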
RXFP1 ag: activates the human relaxin receptor RXFP1 | HEK293T-RXFP1 cAMP TR-FRET, 30 min; response scale: percent of porcine relaxin response, buffer zero | Q9HBX9 | Potency, µM (doses to about 57.5 µM), without a hit: at the top dose activation, actives largely listed as activators | AID 2676 | 0.3% of 370,000 active; active = well fitted activation curve with a large enough effect; inconclusive = small, poorly fitted or top-dose-only effect; note: potency is the fitted concentration of half-maximal effect; % is set by controls: 0 for no effect and ±100 for the full control effect; nearly all actives have a fitted effect of over 60% in size
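cAMP rise read by TR-FRET after 30 min, 37C compound exposure (up to 58 uM) in RXFP1-transfected HEK293 cells with Ro 20174 present. EC50 from Hill-equation fits, with 29 nM porcine relaxin as 100% and buffer as basal.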
An asterisk follows results filed as active; i = inactive; u = inconclusive; x = no result shown; [ ] = dose if it differs, or a comment.

SMILES	gsp ag	gsp antagonist	RXFP1 antag	Akt phos inh	RXFP1 ag
CC(=O)c1cccc(NC(=O)c2oc(=O)c3ccccc3c2-c2ccccc2)c1	x	x	-4.8	x	5.6%
COc1ccc2c(c1)-c1nc(NC(=O)c3ccc(OC)c(Br)c3)sc1CC2	x	x	-2.3	x	0.0%
O=C(NCCc1ccccc1Cl)c1cc2ccccn2n1	x	x	-6.8	x	4.6%
CN(C)c1cc(Nc2ccc(O)cc2)c([N+](=O)[O-])c2nonc12	24.0%	-2.9%	14.7	i	4.8%
C=CCOc1ccc(C2C(C(=O)c3ccco3)=C(O)C(=O)N2Cc2cccnc2)cc1 (stereo not given)	28.2µM*	13.8%	-8.6	i	12.4%
CCOc1ccc(C2CC(=O)NC3=C2C(=O)CCC3)cc1Cl (stereo not given)	u	10.3%[15.4 µM]	-1.5	-107.0%*	0.1%
COc1ccc(OC)c(NC(=O)C(C)OC(=O)c2cc3ccccc3[nH]2)c1 (stereo not given)	5.5%	22.4µM*	x	i	x
COc1ccc2cc(CCNC(=O)C(C)(C)C)c(=O)[nH]c2c1	-25.8%	3.1%	x	i	1.4%
CC(CCc1ccccc1)NC(=O)c1ccccc1F (stereo not given)	-43.5%	-0.3%	-4.7	i	4.3%
CC(C)c1nn2c(=O)cc(COC(=O)c3cccc(NC(=O)c4ccccc4F)c3)nc2s1	x	x	9.8	x	-0.8%
COc1cc(CCC(=O)Nc2ccc(Br)c(C(F)(F)F)c2)cc(OC)c1OC	0.0%[15.4 µM]	28.2µM*	-28.5	i	-0.3%
Cc1ccc(S(=O)(=O)c2cc3c(=O)n4ccccc4nc3n(C3CCCC3)c2=N)cc1	-33.0%	-2.8%	-83.6*	i	-0.9%
N[C@H](C(=O)O)c1ccc(O)cc1	x	x	-12.6	x	x
Cn1c(NC(=O)c2cccs2)cc(=O)n(C)c1=O	u	3.5%	x	i	3.1%
CNC(=O)c1c(NC(=O)c2cc(=O)c3cc(C)c(C)cc3o2)sc2c1CCCC2	x	x	-0.4	x	-0.8%
O=c1oc2cc(O)ccc2c2ccccc12	8.91µM*	13.1%	30.7	i	14.1µM*
CCc1nnc(NC(=O)CSc2nc(-c3ccccc3)nc3ccccc23)s1	7.94µM*	18.8%	-1.4	i	7.5%
CCN(CC)S(=O)(=O)c1ccc(-c2nnc(SCC(=O)Nc3nnc(C)s3)n2CC)cc1	-15.1%	-29.7%	-0.9	-111.5%*	0.2%
COc1ccccc1C(=O)NCCn1cc(SCc2ccc(C)cc2)c2ccccc21	x	x	x	x	-0.6%
O=Cc1cc(N=Nc2cccc(C(=O)O)c2)ccc1O	1.4%	-3.4%	-12.9	i	0.7%
O=C(CCCc1ccccc1)c1ccc2c(c1)OCCO2	-41.7%	-7.1%	-19.5	-124.5%*	-1.0%
O=C(NCc1cccnc1)Nc1ccc(Cl)cc1	29.2%	11.2µM*	7.1	i	1.1%
Cc1cccn2c(=O)c3cc(C(=O)NCc4ccc(F)cc4)c(=N)n(CC4CCCO4)c3nc12 (stereo not given)	u	-10.5%	9.6	x	u
CCCCCCCC(=O)[O-].CCCCCCCC(=O)[O-].[Zn+2]	x	x	-19.3	x	x
CCN1CCN(C(=O)c2cc(-c3ccc(Cl)s3)nc3ccccc23)CC1	u	6.6%	-3.8	i	29.2%
SMILES	gsp ag	gsp antagonist	RXFP1 antag	Akt phos inh	RXFP1 ag
CCn1c(CN2CCCCC2)nc2cc(NC(=O)COc3ccccc3C(C)(C)C)ccc21	x	x	0.9	x	-2.3%
COC(=O)c1cc2c(=O)c3ccccc3oc2nc1C	-2.9%[15.4 µM]	26.0%	-8.5	i	-2.0%
COCCNC(=S)N1CCN(c2nc(-c3ccc(F)cc3)cs2)CC1	5.8%	u	-1.8	i	0.5%
CCc1ccc(NS(=O)(=O)c2ccc(OC)c3ncccc23)cc1	6.8%	0.0%	34.0	i	-1.8%
Cc1ccnc(NS(=O)(=O)c2ccc(N3C(=O)c4ccccc4C3=O)cc2)n1	25.1µM*	8.8%	6.2	i	u
O=C(Nc1cccc(Br)c1)N1CCC(CN2CCCCCC2)CC1	x	x	8.1	x	-0.2%
Cc1ccc(-n2nc(C(=O)N3CCC(C)CC3)c(=O)n(C)c2=O)cc1	x	x	0.1	x	3.9%
c1ccc2c(c1)ncn2CCCOc1ccc2c(c1)CCC2	-18.4%	28.2µM*	11.6	i	1.2%
CC(OC(=O)/C(C#N)=C/c1ccc(N(C)C)cc1)C(=O)N(C)c1ccccc1 (stereo not given)	-34.1%	25.1µM*	-2.1	i	-0.8%
CCOCc1nnc(NC(=O)c2ccco2)s1	31.0%	-2.4%	8.2	-122.8%*	3.7%
COc1ccc(-n2c(CCC(=O)O)ccc2-c2ccc(F)cc2)c(OC)c1	-40.4%	35.5µM*	5.4	i	1.1%
CCc1ccc(C(=O)c2cn(CC(=O)Nc3ccc4c(c3)OCO4)c3cc(OC)c(OC)cc3c2=O)cc1	x	x	x	x	2.7%
CCCN1C(=O)C2(OCCO2)c2cc(Cl)ccc21	-4.8%	-5.6%	-9.2	i	-0.2%
Cc1ccc(N2C(=O)[C@@H]3Cc4ccccc4CN3C2=O)cc1	-39.8%	10.4%	-2.8	i	0.1%
CCCCNc1c(-c2ccc(OC)c(SC(C)CC)c2)nc2ccc(C)cn12 (stereo not given)	x	28.2µM*	x	i	x
CCOc1ccccc1NC(=O)CSc1nc(N)c(C#N)cc1C#N	u	-9.0%[15.4 µM]	17.2	-96.3%*	u
O=C(CCS(=O)(=O)c1nc(-c2cccs2)cc(C(F)(F)F)n1)Nc1cc(Br)ccc1O	x	x	-116.4*	x	6.3%
CC(=O)NC12CC3CC(C1)CC(C(=O)NCc1ccc(C)cc1)(C3)C2	-3.6%	6.9%	-68.2*	i	-1.1%
COC(=O)c1sc(NC(=O)C2CCCCC2C(=O)O)c(C(=O)OC)c1C (stereo not given)	14.1µM*	9.3%	16.0	i	u
O=c1oc2c3c(ccc2c2ccccc12)OCN(Cc1ccccc1Cl)C3	x	x	2.3	x	28.2µM*
COc1ccc(Nc2nc(N3CCCCC3)c3ccccc3n2)cc1	-5.6%	-32.5%	-65.6*	i	2.7%
O=C(Nc1ccc2c(c1)oc1ccccc12)c1ccc2c(c1)OCO2	u	5.3%	-12.0	i	0.7%
O=C(COc1ccccc1[N+](=O)[O-])OCCCOC(=O)COc1ccccc1[N+](=O)[O-]	u	-0.8%	-4.2	i	-1.0%
O=C(CCS(=O)(=O)c1nc(-c2cccs2)cc(C(F)(F)F)n1)Nc1ccc(Br)cc1	x	x	-108.3*	x	13.8%
CC(C)=NNc1nc(-c2ccccc2)cs1	-11.3%	11.9%	-2.9	i	0.1%
Cn1c(=O)c2sccc2n2c(CCCC(=O)NCc3cccnc3)nnc12	u	19.6%	26.0	i	12.6µM*
CCOC(=O)c1nn(C23CC4CC(CC(C4)C2)C3)c2c1C(=O)N(c1ccc(C)cc1)C2=O	0.4%	6.2%	-21.5	-109.5%*	3.5%
